Here are results for 7 sequences from publication PMC4081100, “A DNA-binding-site landscape and regulatory network analysis for NAC transcription factors in Arabidopsis thaliana”.

Common to all, as to assay: universal protein binding microarray (PBM); transcription factors of Arabidopsis thaliana; high values mean tight binding
Conditions in all cases: protein: recombinant; tags: GST; chain copies: 2; dsDNA, one strand shown

For test [1], the target named is T1, GST-ANAC092(1-176) (Arabidopsis thaliana, UniProt Q9FKA0 1-176).
T1 sequence: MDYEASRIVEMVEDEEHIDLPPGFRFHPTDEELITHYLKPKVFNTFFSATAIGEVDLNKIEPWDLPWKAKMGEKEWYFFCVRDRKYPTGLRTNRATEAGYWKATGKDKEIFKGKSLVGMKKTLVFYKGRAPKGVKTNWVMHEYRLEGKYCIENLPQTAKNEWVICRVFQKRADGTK
An outline of the steps:
(§1)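 GST-tagged NAC-domain, full-length or DNA-binding-domain proteins were induced in cells, with zinc acetate added for zinc-finger proteins. They were purified on glutathione–Sepharose 4B and quantified by A280 or anti-GST western blot. Each was applied at 200 to 500 nM final, in duplicate, to custom all-10-mer Agilent 4 × 180K arrays made double-stranded by primer extension, with gapped and ungapped 8-mers scored. Binding is the normalised enrichment score (E-score).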

For test [2], the target named is GST-NTL6(1-168) (Arabidopsis thaliana, UniProt Q9SCK6 1-168). An outline of the steps:
as §1

Test [3] deals with T2, GST-ANAC019 NAC domain (Arabidopsis thaliana, UniProt Q9C932 14-162).
T2 sequence: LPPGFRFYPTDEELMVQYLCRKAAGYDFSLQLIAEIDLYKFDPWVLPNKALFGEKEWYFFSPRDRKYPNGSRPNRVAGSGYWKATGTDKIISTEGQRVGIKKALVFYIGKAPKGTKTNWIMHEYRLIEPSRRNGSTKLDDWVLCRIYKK
An outline of the steps:
as §1

Test [4] concerns the target T3, GST-ANAC055(1-171) (Arabidopsis thaliana, UniProt Q9LDY8 1-171).
T3 sequence: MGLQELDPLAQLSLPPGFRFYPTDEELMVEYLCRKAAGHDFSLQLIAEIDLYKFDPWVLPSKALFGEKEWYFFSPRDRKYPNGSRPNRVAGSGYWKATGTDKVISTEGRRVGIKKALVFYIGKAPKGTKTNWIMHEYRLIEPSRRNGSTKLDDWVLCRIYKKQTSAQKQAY
An outline of the steps:
as §1

In test [5] the target is T4, GST-ATAF1 NAC domain (Arabidopsis thaliana, UniProt Q39013 7-158).
T4 sequence: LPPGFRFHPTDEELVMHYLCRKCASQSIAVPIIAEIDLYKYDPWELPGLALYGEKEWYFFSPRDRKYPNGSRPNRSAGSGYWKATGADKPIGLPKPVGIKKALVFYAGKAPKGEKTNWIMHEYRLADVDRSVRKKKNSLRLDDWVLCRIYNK
An outline of the steps: as §1

Test [6] concerns the target T5, GST-ANAC092(1-285) full length (Arabidopsis thaliana, UniProt Q9FKA0 1-285).
T5 sequence: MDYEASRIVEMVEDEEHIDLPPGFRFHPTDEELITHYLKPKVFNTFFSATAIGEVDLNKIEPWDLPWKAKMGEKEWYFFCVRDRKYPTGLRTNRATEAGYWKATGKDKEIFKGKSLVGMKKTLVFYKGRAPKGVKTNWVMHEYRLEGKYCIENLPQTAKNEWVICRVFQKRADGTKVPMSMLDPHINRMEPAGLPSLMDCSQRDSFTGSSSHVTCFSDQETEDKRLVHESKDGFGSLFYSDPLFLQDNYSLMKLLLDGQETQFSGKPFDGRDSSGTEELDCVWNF
An outline of the steps:
as §1

Test [7] deals with T6, GST-NAP(1-166) (Arabidopsis thaliana, UniProt O49255 1-166).
T6 sequence: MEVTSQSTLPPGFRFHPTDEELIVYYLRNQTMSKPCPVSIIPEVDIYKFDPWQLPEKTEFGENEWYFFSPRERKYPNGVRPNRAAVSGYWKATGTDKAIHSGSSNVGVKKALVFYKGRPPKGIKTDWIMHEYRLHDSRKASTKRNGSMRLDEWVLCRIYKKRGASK
An outline of the steps:
as §1

The target of test [8] is T7, GST-NST2(1-184) (Arabidopsis thaliana, UniProt Q9M274 1-184).
T7 sequence: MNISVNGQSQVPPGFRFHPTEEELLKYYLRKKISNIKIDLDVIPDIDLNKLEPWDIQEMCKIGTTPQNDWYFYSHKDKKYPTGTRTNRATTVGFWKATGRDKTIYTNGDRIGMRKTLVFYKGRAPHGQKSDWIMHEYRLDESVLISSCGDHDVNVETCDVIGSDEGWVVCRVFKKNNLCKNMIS
An outline of the steps: as §1

In test [9] the target is T8, GST-NTL8 NAC domain (Arabidopsis thaliana, UniProt Q9XIN7 14-156).
T8 sequence: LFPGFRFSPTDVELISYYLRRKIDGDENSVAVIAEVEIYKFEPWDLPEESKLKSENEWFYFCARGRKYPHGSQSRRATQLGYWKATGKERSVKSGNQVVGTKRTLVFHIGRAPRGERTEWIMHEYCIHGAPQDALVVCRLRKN
The gist of the method: as §1

For test [10], the target named is T9, GST-SND1(1-203) (Arabidopsis thaliana, UniProt Q9LPI7 1-203).
T9 sequence: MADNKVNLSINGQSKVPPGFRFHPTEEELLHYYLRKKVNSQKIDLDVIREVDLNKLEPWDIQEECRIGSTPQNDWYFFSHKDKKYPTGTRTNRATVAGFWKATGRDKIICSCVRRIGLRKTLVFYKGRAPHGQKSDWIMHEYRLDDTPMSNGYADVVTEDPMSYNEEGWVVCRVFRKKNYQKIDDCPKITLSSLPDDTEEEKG
An outline of the steps:
as §1

Test [11] addresses T10, GST-VND3 NAC domain (Arabidopsis thaliana, UniProt Q9FH59 12-162).
T10 sequence: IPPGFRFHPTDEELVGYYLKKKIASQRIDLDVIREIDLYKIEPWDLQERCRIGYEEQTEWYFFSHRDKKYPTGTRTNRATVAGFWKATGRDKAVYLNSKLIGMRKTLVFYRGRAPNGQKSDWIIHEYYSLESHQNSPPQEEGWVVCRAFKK
The gist of the method:
as §1

Test [12] has as its target T11, GST-VND7 NAC domain (Arabidopsis thaliana, UniProt Q9C8W9 9-158).
T11 sequence: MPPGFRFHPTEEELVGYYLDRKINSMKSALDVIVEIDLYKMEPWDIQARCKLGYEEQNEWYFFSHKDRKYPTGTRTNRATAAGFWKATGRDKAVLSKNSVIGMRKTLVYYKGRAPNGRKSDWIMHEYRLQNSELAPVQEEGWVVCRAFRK
An outline of the steps: as §1

GST-NTL6(1-168), sequence (Q9SCK6 1-168): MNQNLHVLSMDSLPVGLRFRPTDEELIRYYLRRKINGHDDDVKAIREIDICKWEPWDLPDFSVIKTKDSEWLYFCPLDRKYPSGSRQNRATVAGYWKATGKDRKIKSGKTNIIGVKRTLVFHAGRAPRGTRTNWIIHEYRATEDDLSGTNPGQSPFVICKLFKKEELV

For GTTACTTA, the binding signal was determined as 0.306 E-score in test [1]; 0.461 E-score in test [2]; 0.0988 E-score in [3]; 0.117 E-score in [4]; 0.256 E-score in test [5]; 0.374 E-score in test [6]. For the same sequence, the binding signal in [7] stood at 0.113 E-score; in test [8], 0.25 E-score; in test [9] it was 0.286 E-score; in [10], 0.41 E-score; in test [11], 0.263 E-score; in test [12], 0.248 E-score.

For GTAAGAAA, the binding signal in [1] turned out to be 0.296 E-score; in test [2] it was 0.422 E-score; in test [3], 0.224 E-score; in test [4], 0.206 E-score; in [5] it was 0.311 E-score; in test [6], 0.332 E-score. Besides, the binding signal in test [7] came to 0.101 E-score; in test [8], 0.289 E-score; in test [9], 0.214 E-score; in test [10] it was 0.303 E-score; in test [11], 0.16 E-score; in test [12], 0.19 E-score.

As to AAGGGTAA, the binding signal is 0.117 E-score in test [1]; 0.194 E-score in [2]; 0.127 E-score in [3]; 0.0999 E-score in test [4]; 0.0524 E-score in test [5]; 0.134 E-score in test [6]. The binding signal in test [7] came to 0.117 E-score; in test [8], 0.126 E-score; in test [9], 0.444 E-score; in [10], 0.117 E-score; in test [11], 0.223 E-score; in test [12], 0.0677 E-score.

With TGCCGTAA, the binding signal was determined as 0.432 E-score in test [1]; 0.114 E-score in test [2]; 0.448 E-score in test [3]; 0.408 E-score in test [4]; 0.436 E-score in test [5]; 0.433 E-score in test [6]. Also, the binding signal in [7] stood at 0.402 E-score; in [8] it was 0.328 E-score; in test [9], 0.324 E-score; in test [10], 0.457 E-score; in [11] it was 0.437 E-score; in [12], 0.449 E-score.

Turning to AACGTAAT, the binding signal in [1] came out at 0.293 E-score; in test [2], 0.183 E-score; in test [3] it was 0.266 E-score; in [4], 0.32 E-score; in test [5], 0.359 E-score; in test [6], 0.357 E-score. The binding signal amounted to 0.286 E-score in [7]; 0.309 E-score in test [8]; 0.114 E-score in test [9]; 0.449 E-score in [10]; 0.359 E-score in [11]; 0.274 E-score in test [12].

For the sequence TTACGAAA, the binding signal in test [1] stood at 0.396 E-score; in test [2], 0.121 E-score; in test [3] it was 0.248 E-score; in test [4] it was 0.221 E-score; in test [5], 0.278 E-score; in test [6] it was 0.409 E-score. Also, the binding signal in [7] is 0.087 E-score; in test [8] it was 0.227 E-score; in [9], 0.067 E-score; in test [10], 0.434 E-score; in test [11] it was 0.26 E-score; in [12] it was 0.233 E-score.

In the case of CACGCAAA, the binding signal in test [1] is 0.487 E-score; in [2], 0.107 E-score; in [3] it was 0.421 E-score; in test [4], 0.348 E-score; in test [5], 0.292 E-score; in test [6] it was 0.486 E-score. Besides, the binding signal in test [7] was determined as 0.385 E-score; in test [8], 0.389 E-score; in test [9], 0.0878 E-score; in test [10], 0.426 E-score; in [11], 0.396 E-score; in [12] it was 0.419 E-score.
